# Experimental data published in PubChem BioAssay (EPA / NIEHS).
# Several values for one entry are separate records, joined by “and”; a condition that tells them apart may be missing. Equal values may be shown once. Results filed as inconclusive are left out. Activity calls are given as the source filed them. Rule for the calls: active = hit-call score of the fitted dose curve at least 0.9, where 1 is the maximum; inconclusive = response in the unintended direction; inactive = score below 0.9.
# Biological target: Cellular tumor antigen p53 (Homo sapiens) (UniProt P04637)
# Sequence (P04637 whole entry, looked up): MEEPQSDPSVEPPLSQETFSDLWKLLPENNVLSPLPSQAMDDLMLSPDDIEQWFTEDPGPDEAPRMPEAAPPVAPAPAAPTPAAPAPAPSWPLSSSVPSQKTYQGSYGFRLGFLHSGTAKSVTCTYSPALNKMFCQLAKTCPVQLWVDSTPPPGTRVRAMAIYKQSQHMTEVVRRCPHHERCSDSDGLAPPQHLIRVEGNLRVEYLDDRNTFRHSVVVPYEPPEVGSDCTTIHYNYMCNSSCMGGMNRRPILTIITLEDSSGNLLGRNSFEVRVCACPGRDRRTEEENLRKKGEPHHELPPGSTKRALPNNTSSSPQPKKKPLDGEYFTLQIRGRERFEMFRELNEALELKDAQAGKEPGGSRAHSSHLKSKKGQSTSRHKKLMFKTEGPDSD
# Experiment: TOX21_p53_BLA_p2_ratio: Tox21 HCT-116 p53 Agonism Beta-lactamase Assay, Ratio, Phase 2 (AID 2283592)
# How it was run: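 In this cell-based reporter format, HCT116 cells were dosed with chemicals delivered from DMSO by 217-fold dilution and incubated 16 h at 37C. Emission at 460 and 530 nm after 2 h CCF4-AM loading provided the ratio, fitted upward versus DMSO.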
Structure (SMILES),outcome,AC50
CC(C)OC(=O)Cc1ccccc1,inactive,–
BrC(Br)C(Br)(Br)Br,inactive,–
O=[N+]([O-])c1ccc([As](=O)(O)O)cc1,inactive,–
CCOC(=O)C1(c2ccccc2)CCN(CCC(C#N)(c2ccccc2)c2ccccc2)CC1,–,16.3 µM (active) and 6.96 µM (active)
CCCC(C)(COC(N)=O)COC(=O)NC(C)C (configuration not stated),inactive,–
C=CC[C@]1(O)CC[C@H]2[C@@H]3CCC4=CC(=O)CCC4=C3C=C[C@@]21C,inactive,–
O=c1c2ccccc2[se]n1-c1ccccc1,inactive,–
COc1cccc2c1cc([N+](=O)[O-])c1c(C(=O)O)cc3c(c12)OCO3,–,1.75 µM (active)
CCN(CC)CCO[C@H]1CC[C@@]2(C)C(=CC[C@@H]3[C@@H]2CC[C@]2(C)C(=O)CC[C@@H]32)C1,inactive,–
C[C@]12C[C@H]3S[C@H]3C[C@@H]1CC[C@@H]1[C@@H]2CC[C@]2(C)[C@@H](O)CC[C@@H]12,inactive,–
Nc1ccccc1C(=O)OCC=Cc1ccccc1,inactive,–
Nc1c(Br)cc([N+](=O)[O-])cc1[N+](=O)[O-],inactive,–
CNC(=O)ON=C(CSC)C(C)(C)C,inactive,–
O=c1oc2ccccc2c(O)c1Cc1c(O)c2ccccc2oc1=O,–,6.79 µM (active)
BrCCc1ccccc1,inactive,–
Oc1cc(Cl)cc(Cl)c1,–,79 µM (active)
CC(C)CON=O,inactive,–
N=C(N)[Se],inactive,–
c1ccc2c(c1)cc1ccc3cccc4ccc2c1c34,–,2.05 µM (active)
CCC[CH2][Sn]([CH2]CCC)([CH2]CCC)[O][Sn]([CH2]CCC)([CH2]CCC)[CH2]CCC,inactive,–
O=C(O)/C=C\C(=O)O,inactive,–
Cc1cc(C(C)(C)c2cc(C)c(O)c(C)c2)cc(C)c1O,–,20.7 µM (active)

# System: not listed separately
# Experiment: TOX21_p53_BLA_p3_viability: Viability Assessment in the Tox21 HCT-116 p53 Agonism Beta-lactamase Assay, Phase 3 (AID 2283593);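 note: cells exposed to compound for 16 h before reading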
# How it was run: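 HCT116 cells, 4000/well, dosed 5 h after plating by pin transfer (217-fold dilution from DMSO stock) and incubated 16 h at 37C, 5% CO2. Viability read as ATP luminescence with CellTiter-Glo after 30 min at room temperature.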
Structure (SMILES),outcome,AC50
Clc1ccc([C@@H]2C[C@H]3CC[C@@H]2N3)cn1,inactive,–
CCCCC#N,inactive,–
Oc1cc(Cl)c(Cl)c(Cl)c1Cl,–,22.3 µM (active)
CC(=O)Nc1cc([As](=O)(O)O)ccc1O,inactive,–
CCOP(=O)(OCC)SCCSCC (tested in a mixture with another compound),inactive,–
CC(C)CC(C)N (configuration not stated),inactive,–
CCCCCc1cc(O)c2c(c1)OC(C)(C)c1ccc(C)cc1-2,–,30.1 µM (active)
O=NN1CCN(N=O)CC1,inactive,–
O=c1ccc2cc(O[C@@H]3O[C@H](CO)[C@@H](O)[C@H](O)[C@H]3O)c(O)cc2o1,inactive,–
NCC(O)c1ccc(O)cc1 (configuration not stated),inactive,–
CN[C@H]1C[C@@H](N)[C@H](O)[C@@H](O[C@@H]2O[C@H](CO)[C@H](O)[C@@H]3OC4(O[C@H]23)O[C@H](C(N)CO)[C@H](O)[C@H](O)C4O)[C@@H]1O (some centres not stated),inactive,–
CCCCCCCCCCCCN=C(N)N,inactive,–
C[C@]12CCC(=O)C[C@@H]1CC[C@@H]1[C@@H]2CC[C@@]2(C)[C@H]1CC[C@]2(C)O,inactive,–
Clc1ccc(-c2ccc(Cl)c(Cl)c2Cl)c(Cl)c1Cl,inactive,–
Cc1ccccc1-n1c(C)nc2ccccc2c1=O,inactive,–
CCC1(c2ccccc2)C(=O)NC(=O)NC1=O,inactive,–
CC(C)(O)[C@@H]1[C@H]2OC(=O)[C@@H]1[C@]1(O)C[C@H]3O[C@]34C(=O)O[C@H]2[C@]14C (tested in a mixture with another compound),inactive,–
C[C@@H]1CC[C@@]2(OC1)O[C@H]1[C@@H](O)[C@H]3[C@@H]4CC[C@H]5C[C@@H](O[C@@H]6O[C@H](CO)[C@H](O[C@@H]7O[C@H](CO)[C@@H](O)[C@H](O[C@@H]8OC[C@@H](O)[C@H](O)[C@H]8O)[C@H]7O[C@@H]7O[C@H](CO)[C@@H](O)[C@H](O[C@@H]8O[C@H](CO)[C@@H](O)[C@H](O)[C@H]8O)[C@H]7O)[C@H](O)[C@H]6O)[C@H](O)C[C@]5(C)[C@H]4CC[C@]3(C)[C@H]1[C@@H]2C,–,48.5 µM (active)
CC(C)OC(=O)Cc1ccccc1,inactive,–
BrC(Br)C(Br)(Br)Br,inactive,–

Structure (SMILES),outcome,AC50
O=[N+]([O-])c1ccc([As](=O)(O)O)cc1,inactive,–
CCOC(=O)C1(c2ccccc2)CCN(CCC(C#N)(c2ccccc2)c2ccccc2)CC1,inactive,–
CCCC(C)(COC(N)=O)COC(=O)NC(C)C (configuration not stated),inactive,–
C=CC[C@]1(O)CC[C@H]2[C@@H]3CCC4=CC(=O)CCC4=C3C=C[C@@]21C,inactive,–
O=c1c2ccccc2[se]n1-c1ccccc1,inactive,–
COc1cccc2c1cc([N+](=O)[O-])c1c(C(=O)O)cc3c(c12)OCO3,–,79.8 µM (active)
CCN(CC)CCO[C@H]1CC[C@@]2(C)C(=CC[C@@H]3[C@@H]2CC[C@]2(C)C(=O)CC[C@@H]32)C1,inactive,–
C[C@]12C[C@H]3S[C@H]3C[C@@H]1CC[C@@H]1[C@@H]2CC[C@]2(C)[C@@H](O)CC[C@@H]12,inactive,–
Nc1ccccc1C(=O)OCC=Cc1ccccc1,inactive,–
Nc1c(Br)cc([N+](=O)[O-])cc1[N+](=O)[O-],inactive,–
CNC(=O)ON=C(CSC)C(C)(C)C,inactive,–
O=c1oc2ccccc2c(O)c1Cc1c(O)c2ccccc2oc1=O,–,0.819 µM (active)
BrCCc1ccccc1,inactive,–
Oc1cc(Cl)cc(Cl)c1,inactive,–
CC(C)CON=O,inactive,–
N=C(N)[Se],inactive,–
c1ccc2c(c1)cc1ccc3cccc4ccc2c1c34,inactive,–
CCC[CH2][Sn]([CH2]CCC)([CH2]CCC)[O][Sn]([CH2]CCC)([CH2]CCC)[CH2]CCC,–,0.236 µM (active)
O=C(O)/C=C\C(=O)O,inactive,–
Cc1cc(C(C)(C)c2cc(C)c(O)c(C)c2)cc(C)c1O,inactive,–
